From PubChem BioAssay (NCI)
The panel holds about 79,000 compounds, 15% with a hit somewhere; the sample as a whole holds those more often. The source made the active and inactive calls. No stated cut-off is given here; in the data, active means growth inhibition above about 70%; inactive means the rest.

Legend:
[1] = NCI Yeast Anticancer Drug Screen. Data for the rad50 strain (AID 155);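 further: 0% = growth of vehicle-only cultures of the same strain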; conditions: S. cerevisiae rad50 strain growth inhibition; at 50.0 µM; active compounds read high
How it was run: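 A DNA repair-deficient yeast mutant serves as the test organism; compound-induced growth inhibition is calculated against vehicle-treated cells.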

[2] = NCI Yeast Anticancer Drug Screen. Data for the mec2-1 strain (AID 157); conditions: S. cerevisiae mec2-1 strain, at 50.0 µM, active compounds read high
How it was run: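 mec2-1 yeast strain, carrying an alteration in DNA damage repair or cell cycle control, was exposed to compounds; growth inhibition was measured relative to vehicle-treated controls.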

[3] = NCI Yeast Anticancer Drug Screen. Data for the sgs1 mgt1 strain (AID 161);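 further: 0% = growth of cultures given vehicle only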; conditions: S. cerevisiae sgs1 mgt1 strain, at 50.0 µM, active compounds read high
How it was run: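 Compounds are added to genetically altered yeast, and growth is compared with cultures given vehicle alone to give percent inhibition.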

[4] = NCI Yeast Anticancer Drug Screen. Data for the cln2 rad14 strain (AID 165);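 further: 0% = growth equal to vehicle treated cultures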; conditions: S. cerevisiae cln2 rad14 strain, at 50.0 µM, active compounds read high
How it was run: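 Yeast carrying cln2 and rad14 alterations (cell cycle control and DNA damage repair) were exposed to compounds. Growth inhibition was measured against vehicle-treated controls.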

[5] = NCI Yeast Anticancer Drug Screen. Data for the bub3 strain (AID 167); conditions: S. cerevisiae bub3 mutant strain, at 50.0 µM, active compounds read high
How it was run: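 Inhibition values come from growth of compound-treated mutant yeast normalised to vehicle-treated controls.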

[6] = NCI Yeast Anticancer Drug Screen. Data for the mlh1 rad18 strain (AID 175); conditions: S. cerevisiae mlh1 rad18 strain growth inhibition; at 50.0 µM; active compounds read high
How it was run: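 Growth inhibition of the yeast strain was measured after compound exposure and expressed relative to vehicle-treated controls. The strain carries defined defects in DNA damage repair.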

Measured: growth inhibition

CC(C)C1=CC2=C(C(=O)C1=O)C13CCCC(C)(C)C1CC2OC3=O (configuration not stated)
active: [6] 85.5%
inactive: [1] 14.3% | [2] -45.1% | [3] 23.6% | [4] -12.3% | [5] -2.6%

CCC(C)CCC(N)C(=O)O (configuration not stated)
inactive: [1] 2.3% | [2] 11.4% | [3] -3.95% | [4] -0.1% | [5] 2% | [6] 1.75%

OCCN(CCO)c1ccc(O)cc1
inactive: [1] -6.85% | [2] 2.3% | [3] -17.1% | [4] 13.6% | [5] -3.6% | [6] -11.7%

CC[N+](C)(CC)CCOC(=O)C(c1ccccc1)C(O)C1CC=CCC1 (configuration not stated)
inactive: [1] 7.15% | [2] -6.3% | [3] -5.65% | [4] -30.6% | [5] -1.45% | [6] 2.3%

OCc1ccc(F)cc1
inactive: [1] -6.35% | [2] -14.6% | [3] -7.5% | [4] 3.25% | [5] -10.8% | [6] 3.45%

Cc1cccnc1N
inactive: [1] -9.4% | [2] -31.6% | [3] 5.3% | [4] -11.6% | [5] -1.15% | [6] 14.7%

COC1OC(CO)C(OC(=O)Nc2ccccc2)C(OC(=O)Nc2ccccc2)C1O (configuration not stated)
inactive: [1] -16.9% | [2] -10.7% | [3] -1.4% | [4] -38.1% | [5] 2.7% | [6] -8.15%

COC(=O)C1[C@@H](C(=O)OC)C12C=Cc1ccccc1C=C2 (some centres not stated)
inactive: [1] -33.2% | [2] -47% | [3] -50.2% | [4] 1.05% | [5] -28.6% | [6] -25.4%

CCOC(OCC)C1CC=CCC1 (configuration not stated)
inactive: [1] 0.1% | [2] -1.65% | [3] -6.7% | [4] -13.1% | [5] -6.4% | [6] -0.95%

O=C1C(NCCc2ccc(O)c(O)c2)=CC(=O)c2ncccc21
inactive: [1] 35.5% | [2] 34.6% | [3] 32.1% | [4] 24.1% | [5] 6.3% | [6] -5.35%

S=C(NCCS)Nc1ccccc1
inactive: [1] -0.6% | [2] -11.4% | [3] -2.15% | [4] -46.6% | [5] 41.8% | [6] 13.3%

Cc1nnc2n(c1=O)CCN2C
inactive: [1] -1.65% | [2] 0.1% | [3] 12.3% | [4] -4.4% | [5] 7.8% | [6] 26.2%

NCC(=O)Nc1ccc(Cl)cc1C(=O)c1ccc[nH]1
inactive: [1] 1.4% | [2] -16% | [3] -27.6% | [4] -42.4% | [5] -53.5% | [6] 0.85%

Cc1ccc(S(=O)(=O)NCC(=O)OCc2ccccc2)cc1
inactive: [1] 4.15% | [2] 3.4% | [3] 1.2% | [4] -0.55% | [5] 12.4% | [6] 7.8%

C=C(C)CCCC(C)C(O)C=O (configuration not stated)
inactive: [1] -8.85% | [2] 1.15% | [3] 1.55% | [4] 1.75% | [5] -5.35% | [6] -12.7%

c1cc[n+](-c2nc3ccccc3[n-]2)cc1
inactive: [1] 2.75% | [2] -7% | [3] 6.25% | [4] -18.5% | [5] -13.8% | [6] 3.5%

CC(C)C(C(=O)O)N(C)C(=O)c1cnc2ccccc2n1 (configuration not stated)
inactive: [1] 9.1% | [2] -1.2% | [3] -0.6% | [4] 22.9% | [5] 17.6% | [6] -6.2%

CN(CC(=O)c1ccc(I)cc1)Cc1ccccc1
inactive: [1] 28.1% | [2] -1.25% | [3] 16.4% | [4] -5.9% | [5] 12.8% | [6] 45.7%

CC1(C)C(=O)NC(=O)N1CO
inactive: [1] 27.1% | [2] 2.4% | [3] -5.45% | [4] 19.9% | [5] 14.9% | [6] 20%

CC(C)c1cc(CN(C)C)c(O)c(C(C)(C)C)c1
inactive: [1] -25.4% | [2] 23.2% | [3] -43.5% | [4] -40% | [5] -14.3% | [6] -8.3%

CC1(Br)S(=O)(=O)OCCOS1(=O)=O
inactive: [1] -23% | [2] -15.9% | [3] -12.3% | [4] 6.1% | [5] -24.2% | [6] -42.5%

CN1C(=O)C(=O)N(C)C(=O)C1=O
inactive: [1] 8.75% | [2] 11.2% | [3] 10.7% | [4] 7.1% | [5] 12.8% | [6] 9.6%

COC1=C2CC(C)CC(OC)C(O)C(C)/C=C(\C)C(OC(N)=O)C(OC)/C=C\C=C(/C)C(=O)NC(=C(C=NC(C)(C)C)C1=O)C2=O (configuration not stated)
inactive: [1] 9.15% | [2] 23.2% | [3] 23.2% | [4] 46.1% | [5] 6.4% | [6] 18.5%

C=CCCCCCCCCC(=O)OCC(C)C
inactive: [1] 11.3% | [2] 22.4% | [3] 15.9% | [4] -27.2% | [5] -24.1% | [6] 17.4%

O=C([CH-]C(=O)C(F)(F)F)c1ccccc1.O=C([CH-]C(=O)C(F)(F)F)c1ccccc1.O=C([CH-]C(=O)C(F)(F)F)c1ccccc1.[Ru+3]
inactive: [1] -11.2% | [2] -13.8% | [3] -11.5% | [4] -22.7% | [5] 9.8% | [6] 4.75%

O=[N+]([O-])c1ccccc1S(=O)(=O)N(CCCCCN(S(=O)(=O)c1ccccc1[N+](=O)[O-])S(=O)(=O)c1ccccc1[N+](=O)[O-])S(=O)(=O)c1ccccc1[N+](=O)[O-]
inactive: [1] -5.75% | [2] -5.95% | [3] 10.8% | [4] 20.6% | [5] -27.9% | [6] -11.4%

CC(O)C1OC(n2cnc3c(=O)[nH]cnc32)C(O)C1O (configuration not stated)
inactive: [1] -9.45% | [2] -24.9% | [3] -0.65% | [4] -0.85% | [5] -7.05% | [6] -22.9%

O=C(Nc1ccccc1)Sc1nc2ccccc2s1
inactive: [1] 24.5% | [2] 17.8% | [3] 45.5% | [4] 13.7% | [5] 53.9% | [6] 27.6%

COc1ccc(OC)c2c(Cl)cc(NCCCN3CCN(CCCNc4cc(Cl)c5c(OC)ccc(OC)c5n4)CC3)nc12
inactive: [1] 13.5% | [2] 16.4% | [3] 21.8% | [4] -24.1% | [5] 4.65% | [6] 25.1%

CCOC(=O)CCC(NC(=O)c1ccc(Nc2cnc3cc(C(F)(F)F)ccc3n2)cc1)C(=O)OCC (configuration not stated)
inactive: [1] 0.1% | [2] -12.8% | [3] -5.85% | [4] 19.9% | [5] 3.4% | [6] -4.65%

Cc1ccc2c(c1)C(=O)C1(C2)Cc2ccc(C)cc2C1=O
inactive: [1] -53% | [2] -45.9% | [3] 4.05% | [4] -3.45% | [5] 5.45% | [6] -24.9%

COc1ccc(C(O)C(NCCO)c2ccccc2)cc1 (configuration not stated)
inactive: [1] -1.3% | [2] -19.5% | [3] 4.8% | [4] 7.15% | [5] -3.85% | [6] 7.85%

CCOC(=O)C1(C)CCc2sc(N)c(C#N)c21 (configuration not stated)
inactive: [1] -29.2% | [2] -2.4% | [3] 3.75% | [4] -10.8% | [5] 2.8% | [6] -8.5%

COc1cccc(/C=N/N(C)c2c([N+](=O)[O-])cc(C(F)(F)F)cc2[N+](=O)[O-])c1O
inactive: [1] -1.3% | [2] -17.3% | [3] -16.6% | [4] 14.1% | [5] 3.7% | [6] -5.8%

Nc1ccc(C(=O)CC(=O)c2cccc([N+](=O)[O-])c2)cc1
inactive: [1] 26.4% | [2] 20.4% | [3] 39.4% | [4] 21.5% | [5] 27.4% | [6] 2.1%

CC1([C@H]2CC[C@H]3[C@@H]4CC[C@H]5OC(=O)CC[C@]5(C)[C@H]4CC[C@]23C)SCCS1
inactive: [1] 20.7% | [2] -19% | [3] 12.5% | [4] 8.6% | [5] 8.55% | [6] 14.8%

ClCCCCCCCCCCl
inactive: [1] 28.6% | [2] -17.4% | [3] -12.7% | [4] -9% | [5] -13.2% | [6] 2.15%
